# Shown are actives, neighbours in structure and some others; about 3.8% of the full set was active somewhere.
# HSF1 inh = HSF1 inhibition. NIH3T3-HGL HSE-luciferase, MG132-induced, luminescence 8 h; hits give low values. activity change, negative = inhibition, % at 7.5 µM (by protocol). hit rate 0.77% among 300,000. AID 2098;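 active means more than half of replicate wells show activity change below -50%, luminescence cut by over half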;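 further: luciferase reports HSF-1 transcriptional activity via heat shock element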
# pCIP destab = compounds decreasing mouse p/CIP protein stability. Q05BA5. F442A p/CIP-EGFP cells, EGFP fluorescence, 16 h. decrease of EGFP signal, % at 10 µM. hit rate 0.01% among 290,000. AID 1984;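 active means EGFP signal decrease of at least 30% at 10 µM or well 3 SD below plate mean, unless failing retest; inactive means the rest, including hits failing retest or dose response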
# HSP90 refold inh = blocks HSP90-mediated luciferase refolding in reticulocyte lysate; AID 1789; Rabbit reticulocyte lysate, luciferase refolding luminescence, 3 h; inhibition, % at 5.6 µM; hit rate 0.91% among 290,000;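 active means inhibition above the screen-wide mean plus 3 SD, computed separately per campaign, cut at about 16% in these data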;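 further: inhibitors lower the luminescence because luciferase stays unfolded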
# NALP1 inh = blocks the NALP1 inflammasome reconstituted in yeast; hit rate 0.61% among 280,000; inhibition, % at 10 µM; S. cerevisiae NALP1/ASC/caspase-1 growth, X-gal OD620, 72 h; in the data active means inhibition mostly above about 24%, no sharp cut-off; inactive means mostly below about 32%
# Hsp70 act = switches on Hsp70 transcription; hit rate 0.04% among 200,000; HeLa Hsp70 promoter luciferase reporter, luminescence; scaled: vehicle 0, proteasome-inhibitor control 100%; activation, % at 10 µM; AID 1203;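 active means activation above the mean across all tested compounds plus 3 SD, cutoff set per campaign, cut at about 5.5% in these data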
# HSF-1 act = increases HSF-1 driven luciferase reporter signal | hit rate 1.7% among 300,000 | activation, % at 9 µM | NIH3T3-HGL HSF-1 luciferase reporter, MG132, 8 h; 100% = twice DMSO control signal;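 active means mean replicate activation of at least 50% with a set share of replicates each reaching 50%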
# HSP90 inh confirm = HSP90 inhibition, confirmation assay; shares compounds with HSP90 refold inh; rabbit reticulocyte lysate, luciferase refolding luminescence, 3 h; inhibition, % at 5.9 µM; hit rate 64% among 2,300; AID 1846; in the data active means inhibition above about 18%
# luciferase ctr = firefly luciferase inhibition, HSP90 counter-screen. shares compounds with HSP90 refold inh. purified native firefly luciferase, luminescence. inhibition, % at 5.9 µM. hit rate 48% among 2,300. AID 1847;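 active means inhibition above the mean inhibition of all tested sample wells plus 3 SD, cut at about 10% in these data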
# Target sequence (P08659 whole entry, looked up): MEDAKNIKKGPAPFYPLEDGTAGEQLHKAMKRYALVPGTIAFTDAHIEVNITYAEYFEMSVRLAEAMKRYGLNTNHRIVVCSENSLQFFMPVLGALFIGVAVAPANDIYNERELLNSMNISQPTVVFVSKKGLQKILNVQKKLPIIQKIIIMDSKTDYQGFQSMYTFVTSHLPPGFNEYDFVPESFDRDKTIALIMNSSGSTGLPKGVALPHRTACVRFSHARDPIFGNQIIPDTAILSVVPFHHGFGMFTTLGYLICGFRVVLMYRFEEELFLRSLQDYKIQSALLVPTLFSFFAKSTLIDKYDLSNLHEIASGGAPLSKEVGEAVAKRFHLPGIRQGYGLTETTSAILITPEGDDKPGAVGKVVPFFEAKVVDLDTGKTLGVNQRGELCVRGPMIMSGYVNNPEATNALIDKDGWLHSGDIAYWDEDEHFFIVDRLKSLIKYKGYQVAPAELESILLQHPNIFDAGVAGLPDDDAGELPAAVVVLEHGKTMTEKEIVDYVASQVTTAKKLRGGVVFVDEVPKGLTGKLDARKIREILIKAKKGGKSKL
# A number is an active result; n = inactive; u = inconclusive; x = not tested or not shown.
SMILES,HSF1 inh,pCIP destab,HSP90 refold inh,NALP1 inh,Hsp70 act,HSF-1 act,HSP90 inh confirm,luciferase ctr
Cc1cc(NC(=O)CSc2nc3c(sc4ccccc43)c(=O)n2CCc2ccccc2)n[nH]1,n,n,n,n,n,n,x,x
CC(=O)N1CCCc2cc(S(=O)(=O)NC(C(=O)NC3CCCCC3)C(C)C)ccc21 (configuration not stated),n,n,n,n,n,n,x,x
CC(C)c1ccc(/C=N/Nc2ccc(C(=O)O)cc2)cc1,-90.0,n,61.3,n,n,n,89.6,84.9
CCCc1nc(SCC(=O)Nc2nc3c(s2)CCCC3)c2ccccc2n1,n,n,19,n,n,n,n,n
O=C(Nc1ccc2c(c1)OCCO2)c1ccccc1,n,n,24,n,x,n,27,17
Cn1nccc1C(=O)Nc1ccc2c(c1)OCO2,n,n,n,n,x,n,x,x
COc1ccc(C(=O)Nc2ccc3c(c2)OCCO3)cc1,x,n,28,n,n,x,46,27
CCc1ccc(NC(=O)CSc2nc3cc(C(=O)OC)ccc3c(=O)n2Cc2ccco2)cc1,n,n,n,n,n,n,x,x
O=C(O)c1ccc2nc(CO)[nH]c2c1,n,n,36,n,n,n,20,n
Cc1cc(Sc2nc(N)ncc2[N+](=O)[O-])ncn1,n,n,n,n,n,n,x,x
O=C(CNC(=O)c1ccc2c(c1)OCCO2)N=Nc1c(O)[nH]c2ccccc12,n,n,n,n,x,n,x,x
COc1ccc(-c2csc(NC(=S)NC(=O)/C=C/c3ccc(C(C)C)cc3)n2)cc1OC,n,n,19,n,x,n,n,n
Cc1ncc(C[n+]2csc(CCOC(=O)C34CC5CC(CC(C5)C3)C4)c2C)c(N)n1,n,n,50,n,n,n,n,n
O=C(Nc1nccs1)c1sc2ccccc2c1Cl,n,n,23.5,n,n,n,50.5,44.7
Cc1cccnc1NC(=O)CCCNC(=O)c1ccc(Cl)cc1,n,x,x,x,x,n,x,x
O=C(CNc1cccc(S(=O)(=O)N2CCCC2)c1)Nc1ccc(F)cc1F,n,x,x,x,x,n,x,x
O=C(c1ccc(N2CCOCC2)cc1)c1cccs1,n,n,18,n,n,n,42,21
CC(C)NC(=O)c1ccc(COc2ccc(C(C)(C)C)cc2)o1,n,n,n,n,x,n,x,x
CN(C)c1ccc(-c2nc3ccccn3c2/N=C/c2ccc(Br)cc2)cc1,n,n,18,n,n,n,35,19
CC(C)[C@H](NC(=O)c1ccccc1F)C(=O)NCc1ccc(S(N)(=O)=O)cc1,n,n,n,n,x,n,x,x
COc1ccc(NC(=O)/C(C#N)=C\c2ccc(-c3cccc(C(=O)O)c3C)o2)cc1,n,n,31.8,n,x,n,28.1,n
CCN(CC(=O)Nc1ccc(NC(C)=O)cc1)C(=O)CSc1ncnc2sc(C)c(C)c12,n,x,x,x,x,n,x,x
CCOc1ccc(OCc2ccc(C(=O)N3CCc4ccccc4C3)o2)cc1,n,n,24,n,n,n,33,n
O=S(=O)(c1ccc(N2CCN(c3ccc(F)cc3)CC2)cc1)N1CCCC1,n,n,n,n,n,n,x,x
CC(CC(=O)N(CCC1=CCCCC1)c1c(N)n(Cc2ccccc2)c(=O)[nH]c1=O)c1ccccc1 (configuration not stated),n,x,x,x,x,n,x,x
SMILES,HSF1 inh,pCIP destab,HSP90 refold inh,NALP1 inh,Hsp70 act,HSF-1 act,HSP90 inh confirm,luciferase ctr
CCC(C(=O)Nc1c2c(nn1C(C)(C)C)CS(=O)(=O)C2)c1ccccc1 (configuration not stated),n,n,n,n,x,n,x,x
O=C(c1ccccc1NS(=O)(=O)c1ccc(F)cc1)N1CCOCC1,n,n,n,n,x,n,x,x
Cc1nc(NC(=O)c2cccc(Cl)c2)sc1C(=O)N1CCCCC1,n,n,34,n,n,n,48,n
CN(CCc1ccccn1)C(=O)CCC1CCCN(C(=O)CCOc2ccccc2)C1 (configuration not stated),n,n,n,n,n,n,x,x
Cc1ccc(F)cc1NC(=O)CSc1nc(Nc2ccccc2)nc(N2CCOCC2)n1,n,n,n,n,x,n,x,x
Cc1cnc(C(=O)Nc2ccc3c(c2)CCC3)cn1,n,n,17,n,n,u,27,18
COc1ccc(-n2nc(C(=O)NCC(=O)N3CCN(Cc4ccccc4)CC3)c3ccccc3c2=O)cc1,n,n,24,n,x,n,n,n
CN(C)c1ccc(/C=C(\Cl)c2nc3ccccc3s2)cc1,x,n,49,x,n,x,71,72
COc1ccc(-n2cc(C(=O)c3ccccc3O)cn2)cc1,-51,n,34,n,n,n,52,40
Cc1ccccc1NC(=O)N1CCCC(c2nc(-c3ccc(C(C)C)cc3)no2)C1 (configuration not stated),n,n,70,n,n,n,n,n
Cc1oc(-c2ccc(Cl)cc2)cc1C(=O)O,n,n,20,x,x,n,18,n
Cc1cccnc1Nc1nc(-c2ccccc2)cs1,n,n,n,n,x,u,x,x
O=C1/C(=C/Nc2ccc3c(c2)OCO3)CCc2ccccc21,n,n,38,n,n,n,86,72
COC(=O)[C@@H](c1ccccc1)N(C)S(=O)(=O)c1cccc(S(=O)(=O)N(C)[C@@H](C(=O)OC)c2ccccc2)c1,n,n,22,n,x,n,n,n
COC(=O)c1ccc(Cn2nc(C)cc2C)cc1,n,n,24,n,n,n,n,n
NS(=O)(=O)c1ccc(NC(=O)CCC(=O)c2ccc(Cl)s2)cc1,n,n,n,n,x,n,x,x
Cc1cccc(C)c1NC(=O)CN(C)C(=O)COc1cccc2c1OC(C)(C)C2,n,x,x,x,x,n,x,x
CN(C)c1ccc(-c2nc3ccccc3n2C)cc1,n,n,28,n,n,n,64,53
COc1ccc(OC)c(N(CC(=O)N2CCN(Cc3ccccc3)CC2)S(C)(=O)=O)c1,n,n,20,n,x,n,n,n
CCOc1ccc(OCc2ccc(C(=O)Nc3cccnc3)o2)cc1,n,n,28,n,n,n,32,n
CCc1csc(CCNC(=O)C2CCC(=O)N(Cc3cccc(C(F)(F)F)c3)C2)n1 (configuration not stated),n,n,n,n,x,n,x,x
CCOc1ccc(OCc2ccc(C(=O)NCc3cccnc3)o2)cc1,n,n,n,n,n,n,x,x
CCOCCCNC(=O)c1ccc(NC(=O)C2CCCO2)cc1 (configuration not stated),n,n,29.9,n,x,n,n,n
CN(C)c1nc(NCc2ccccc2)nc(SCC(N)=O)n1,n,n,n,n,x,n,x,x

# Screening data (PubChem)
